Laboratory results from PubChem BioAssay AID893 (National Center for Advancing Translational Sciences (NCATS), 2007).
“And” between values parts separate entries of the source, which are not always exact repeats. Identical values can stand only once. Screen size: about 75,000 compounds; about 5,700 (7.6%) were called active. Not shown: some 7% with an inconclusive outcome. This is one part of a sample in which actives are shown more often than they occur. The call rests on the fitted dose curve; in most records, active means well fitted inhibition curve with a large enough effect; inconclusive means small, poorly fitted or top-dose-only effect; inactive means no such curve, though single readings can be large or run the other way.

Target: 3-hydroxyacyl-CoA dehydrogenase type-2 (Homo sapiens) (UniProt Q99714)
Test: qHTS Assay for Inhibitors of HSD17B4, hydroxysteroid (17-beta) dehydrogenase 4;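 further: the protocol describes HADH2 (HSD17B10) and not the HSD17B4 of the title; nearly all actives have a fitted effect of over 70% in size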
Conditions: recombinant HSD17B10, NADH fluorescence kinetic; series mostly up to 57.1 µM
Procedure, shortened: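 His-tagged E. coli-expressed HADH2 at 20 nM in 100 mM Tris-HCl pH 9.0 with 0.01 % Tween-20, preincubated 15 min with compound at room temperature. Reaction with 1 mM NAD+ and 90 uM beta-hydroxybutyryl coenzyme A; NADH fluorescence (360/450 nm) read kinetically over 4 min, last minus first point.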
On the % scale 0 is the no-effect control and ±100 the full control effect; potency means the concentration at half of the fitted maximal effect.

Potency, active:
CN(c1nc2ccccc2n2c(-c3ccco3)nnc12)S(=O)(=O)c1ccccc1 1 µM
C=CCc1cccc2cc(C(=O)N3CCN(C(=O)OCC)CC3)c(=O)oc12 25.1 µM
Cc1cccc2cc(CN(Cc3nnnn3Cc3ccccc3)C3CCCC3)c(=O)[nH]c12 31.6 µM
C=CCn1c(N)c(C(=O)OCC(C)C)c2nc3ccccc3nc21 31.6 µM
CCC1=C/C(=C\c2ccc3c(c2)OCO3)C(=O)S1 25.1 µM
N[C@H](C(=O)O)c1ccc(C(=O)O)c(O)c1 39.8 µM
CCOC(=O)N1CCN(C(=O)c2cc3c(ccc4ccccc43)oc2=O)CC1 31.6 µM
O=C(Oc1cccnc1)c1cc2ccccc2oc1=O 25.1 µM
O=C1CC2(CCCCC2)Oc2ccc(OCC(=O)N3CCOCC3)cc21 31.6 µM
Cc1ccc(-c2cc(C(F)(F)F)n3nc(C(=O)N4CCCC4)cc3n2)cc1 20 µM
CCOc1ccccc1C(=O)NCc1ccco1 25.1 µM
CC1CCCC(C)N1CCCNC(=O)c1cc2c(=O)n(C)c3ccccc3c2n1C (stereo not drawn) 31.6 µM
Cn1c(=O)n(C)c2cc(CNc3ccc(N4CCOCC4)c(C(=O)O)c3)ccc21 25.1 µM
COCCn1c(=O)[nH]c2cc(C(=O)NCc3cccnc3)ccc2c1=O 31.6 µM
O=C(NCc1ccccn1)c1cc2ccccc2oc1=O 31.6 µM
CCOc1ccc(CCNC(=O)C2CCN(c3ccc(N4CCOCC4)nn3)CC2)cc1OCC 25.1 µM

Potency, inactive:
CC1CCCCN1CCCNC(=O)c1ccc(-n2c(=O)c(=O)[nH]c3ccccc32)cc1 (stereo not drawn)
CCn1c(SCC(=O)NCC2CCCO2)nc2cc(S(=O)(=O)N3CCCCC3)ccc21 (stereo not drawn)
CCc1ccc(NC(=O)CSc2nc3ccccc3c(=O)n2CCN2CCOCC2)cc1
CC1(C)Cc2cccc(OCC(=O)Nc3nccs3)c2O1
Clc1ccc(C2[C@H]3CN(CC4CCCCC4)[C@H](c4ccccc4)C34CC2(c2cccnc2)C4)cn1 (stereo partly drawn)
OC(COc1ccccc1)Cn1cc(Br)cn1 (stereo not drawn)
CCOc1ccc(NC(=O)CSc2nc3c(c(=O)n2-c2ccccc2OC)SCC3)cc1
CN1C(C)(C)CC(NC(=O)CCC(=O)NC2CC(C)(C)N(C)C(C)(C)C2)CC1(C)C
CN1C(=O)c2ccccc2C(C(=O)NCCCN2CCCC2)C1c1c[nH]c2ccccc12 (stereo not drawn)
CCOc1ccccc1NC(=O)C1CCC(CNc2c(N3CCOCC3)c(=O)c2=O)CC1 (stereo not drawn)
COC(=O)[C@@]1(Cc2ccc(F)cc2)[C@H]2c3cc(C(=O)N4CCCC4)n(Cc4ccc(OC(F)(F)F)cc4)c3C[C@H]2CN1C(=O)c1ccccc1
O=C(Nc1ccc(Cl)cc1)c1ccsn1
CCOC(=O)c1cc2occc2n1CC(=O)NC1CCC(C)CC1 (stereo not drawn)
Cn1c(=NC(=O)CSCC(=O)N2CCCCC2)sc2ccccc21
Fc1cccc(/C=N\N=C/c2cccc(F)c2)c1
COc1ccc(N(CC(=O)NC2CCCCCCC2)S(=O)(=O)c2c(C)nn(C)c2C)cc1
N#Cc1c2c(c(N3CCN(CCO)CC3)n3c1nc1ccccc13)CCCC2
CCOC(=O)CSc1nnc(-c2ccco2)n1C
O=C(Cn1nnc(-c2ccccc2)n1)NCc1ccc2c(c1)OCO2
COc1ccc(Br)cc1S(=O)(=O)N1CCN=C1C
CC1(C)CC(=O)C=C(NCCCN2CCCC2=O)C1
Cc1cc(C)cc(N(C(C)C(=O)Nc2c(C)n(C)n(-c3ccccc3)c2=O)S(C)(=O)=O)c1 (stereo not drawn)
COC(=O)CSc1nc(C2CC2)nc2ccccc12
CCCn1nnc2sc3c(c2c1=O)CCC(C)C3 (stereo not drawn)
COC(=O)[C@@]1(Cc2ccc(OC)cc2)[C@H]2c3cc(C(=O)N4CCCC4)n(Cc4ccc(OC(F)(F)F)cc4)c3C[C@H]2CN1C(=O)c1ccccc1
COC(=O)c1cn(C)c2ccc(S(=O)(=O)N3CC(C)CC(C)C3)cc2c1=O (stereo not drawn)
Cc1cc(C)c2[nH]c(=O)c(C(c3nnnn3Cc3ccc4c(c3)OCO4)N3CCCC3)cc2c1 (stereo not drawn)
COc1nc(NCc2ccc(Cl)cc2)nc(OC)n1
Cc1cc(C)nc(N2C(=O)CC(Cc3ccccc3)C2=O)n1 (stereo not drawn)
O=C(Cn1c(=O)sc2ccccc21)Nc1nc2c(s1)CCCC2
Cc1ccc(-c2nc(CS(=O)CC(=O)NC3CCCC3)c(C)o2)cc1 (stereo not drawn)
Cc1cccc(CNc2cc(-c3ccccc3Cl)ncn2)c1
CC(C)=CC1C(C(=O)O)C1(C)C (stereo not drawn)
CC(C)CC1(C(=O)NCc2ccccn2)C=CCN1C(=O)c1ccccc1 (stereo not drawn)
COc1ccc(-c2nnc(SCC(=O)c3cccs3)o2)c(OC)c1
Cc1ccc(NC(=O)CS(=O)CC(=O)N(c2ccccc2)C(C)C(=O)NC2CCCC2)cc1 (stereo not drawn)
COCCn1c(=O)c(CCc2ccccc2)nc2cncnc21
CC(=O)NCCc1ccc(S(=O)(=O)N(C)C2CCS(=O)(=O)C2)cc1 (stereo not drawn)
O=c1cc(CSc2ccc(Cl)cc2)nc(N2CCOCC2)[nH]1
O=C(c1cn(-c2ccccc2)nc1-c1cccnc1)N1CCCCC1
CC1(C)CN=C(N2CCN(c3ncnc4sc5c(c34)CCCC5)CC2)S1
CCOC(=O)CSc1nc2c(c(=O)n(C)c(=O)n2C)n1Cc1ccccc1F
c1ccc(CCc2nc(-c3ccncc3)no2)cc1
Cc1ccc(Cn2ccc(NC(=O)c3cc(C(C)C)on3)n2)cc1
COC(=O)[C@@H]1C[C@@]2(O)[C@H](O)[C@H](O)[C@H](O)C[C@H]2N1Cc1ccc(C(C)(C)C)cc1
O=C1c2ccccc2C(=O)N1CCc1nn[nH]n1
CCC(CCC(C)C1CCC2C3CC=C4CC(O)CC[C@@]4(C)C3CC[C@@]12C)C(C)C (stereo partly drawn)
O=C(CSc1nc2ccccc2o1)N1CCN(c2ccc(Cl)cc2)CC1
Cc1cccc2cc(CN(Cc3ccc4c(c3)OCO4)Cc3nnnn3C3CCCC3)c(=O)[nH]c12
N#Cc1cccc(CSc2nnc(CCCO)n2-c2ccccc2)c1
Cc1cc(NC(=O)CSCc2nc(-c3cccc(Cl)c3)oc2C)no1
CCOC(=O)CN(C(=O)CN1CCOCC1)c1ccc(Br)cc1
O=C1Nc2ccccc2C12Nc1ccccc1S2 (stereo not drawn)
Cc1occc1C(=O)Nc1nnc(C2CCCCC2)s1
O=C(N1CCOCC1)N(Cc1ccccc1)c1ccccn1
O=C(O)CCC(=O)N(Cc1cccs1)Cc1cccs1
O=C(CSc1nnc(-c2ccco2)n1-c1ccccc1)NCCc1ccccc1
O=S(=O)(O)c1nc2ccccc2n1Cc1ccc(Cl)cc1
Cn1c(N)c(C(=O)COC(=O)c2cc(C(F)(F)F)nc3c(C(F)(F)F)cccc23)c(=O)n(C)c1=O
COc1ccccc1-c1nnc(SCC(=O)Nc2ccccc2)o1
O=C(c1ccc2c(c1)OCCO2)C1CCN(S(=O)(=O)c2cccc(F)c2)CC1
COc1ccc(CN(C(=O)c2cccs2)c2nccs2)cc1OC
COc1ccc2[nH]cc(CCNc3ncnc4ccc(-c5ccc(C(=O)N(C)C)cc5)cc34)c2c1
O=C(Nc1cccc(F)c1)N1CC2(CCN(C(=O)c3cnccn3)CC2)C1
CCCCCCCCCc1ccc(OCCOCCOCCOCCOCCOCCOCCOCCOCCO)cc1
CCCCCCCCCCCC(=O)O
COc1cccc(N(C(=O)c2ccn[nH]2)C2(C(=O)Nc3c(C)cccc3C)CCCCC2)c1
Cc1ccccc1NC(=O)c1ccccc1
CCOC(=O)c1c(CN2CCOCC2)n(-c2ccccc2)c2ccc(O)cc12
CCOC(=O)c1ccc(N2C(=O)CC(Sc3nc(O)c(CC)c(=O)[nH]3)C2=O)cc1 (stereo not drawn)
O=C(CSc1nnc(-c2ccccc2)o1)N1CCOCC1

Activity change, negative = inhibition, inactive:
Cc1cc(C)c2nc3c(c([C@H](O)[C@@H]4CCCCN4)c2c1)CC/C3=C/c1ccc(Cl)cc1 9.81% [at 11.4 µM]
NCC(=O)[C@@H](O)[C@H](O)[C@H](O)CO 0.448% [at 11.4 µM]
COc1ccc(COC(=O)N/N=C2/C[C@@H](O)[C@@H](O)[C@@H]3[C@@H]4C(=O)N([C@@H](C)c5ccccc5)C(=O)[C@H]4CC[C@@H]23)cc1 -1.08% [at 11.4 µM]
Cc1ccc2nc(CC(=O)c3ccc4ccccc4c3)c(=O)[nH]c2c1 5.47% [at 11.4 µM]
C[C@H]1CC[C@H](C(=O)O)N[C@@H]1c1ccc(C#Cc2ccccc2)cc1 -1.28% [at 11.4 µM]
CN(C)CCCn1c2ccccc2c2cnccc21 7.17% [at 11.4 µM]
CCOC(=O)[C@]1(C(/C=C/c2ccco2)NC(=O)OC)CCCC1=O (stereo partly drawn) -2.18% [at 11.4 µM]
CO[C@@H]1COC(=O)C/C=C\[C@H](C)[C@@H](NS(=O)(=O)c2ccc(C)cc2)COC(=O)C/C=C\[C@@H]1C 2.45% [at 11.4 µM] and 8.54% [at 11.4 µM]
O=C(Cn1ccc(=O)[nH]c1=O)Nc1ccc(C(=O)O)c(O)c1 -0.357% [at 11.4 µM]
CN1CCc2[nH]nc(-c3n[nH]c4c3CN(C)CC4)c2C1 4.35% [at 11.4 µM]
COc1ccc(Br)c2c1C[C@H](C(=O)O)CC2 7.09% [at 11.4 µM]
